In the OligoGym collection one finds sensor-assay potency score (higher = more potent) data, which are given here for 40 sequences.
Note: reference of the scale not given here.

The target of one assay is C3orf64. Briefly: pooled miR-30 sensor sort-seq; sequence = guide strand. The conditions noted are these: shRNA.
In turn, TAAACAAGTTGGAACACTCTGG came in with a sensor-assay potency score (higher = more potent) of 0.509.
The sequence TTAGCATCTTCTATAGGTCTGA yielded a sensor-assay potency score (higher = more potent) of 0.396.
With TAACATGTTGTAATTCTTCTTA, the sensor-assay potency score (higher = more potent) is 0.391.
On the same count and under the same terms, the same measure for TATAGCTTTGTAGCTCAGCAAA: -1.7; for TTAGTTGATCTAAAAACCCAAG: -1.13; for TTAATCACAAATGCTCTCCATG: -0.629.
On the same count and under the same terms, the same measure for TATATGGACAAAGAGAGTCTTT: -0.594.

A further assay has as its target C4orf27. The description is as above. The conditions noted are these: shRNA.
As for TTATACAATTTTTCTTTGCTTC, the sensor-assay potency score (higher = more potent) was -0.21.
Same read-out and setting: the same measure for TTAGTCTCTCCTCATCACTTGC: -0.932; for TATGTTCTCTTGACTTCTGTTT: -0.298; for TATTTCTCTAAGTTTTTTCGTC: -0.0754.
On the same count and under the same terms, the same measure for TATAATGATTTTCTACTTCTTT: -0.484; for TTCTCTTGAGGTCAGCATCTGT: -0.164.
Still for that read-out and setting: the same measure for TTTATCTACTGGAACAACCAAG: -0.789.
In the case of TTCATCATTAGCAAACTGCACA, the sensor-assay potency score (higher = more potent) was -0.513.
As for TTCTTTTCGAAGGTCACTGGAG, the sensor-assay potency score (higher = more potent) is -0.538.
The same measure, in the same setting: the same measure for TAATGGTCTGGAACTCAGGAGG: -0.721; for TCTACTGGAACAACCAAGCCTG: -0.00895; for TTATCTACTGGAACAACCAAGC: -0.86.

Another assay concerns the target C4orf45. Described as above. The conditions noted are these: shRNA.
For the sequence TCTCTGATCAGTGTCCTCGAAA, the sensor-assay potency score (higher = more potent) was -0.979.
On to TAATCCTTTATGTAGTCTGGAC, for which the sensor-assay potency score (higher = more potent) is -0.844.
In the case of TTATATTTTGCTGGCAAGCTTC, the sensor-assay potency score (higher = more potent) was -1.08.
Still for that read-out and setting: the same measure for TTATGTAGTCTGGACCTGTAAA: -1.37.
With TAGGTGGTTTGGAAGCTCTTGG, the sensor-assay potency score (higher = more potent) was -0.261.
Consider TTCCTTTTTTGGTAGCTTCGGC, for which the sensor-assay potency score (higher = more potent) was -0.246.
Still for that read-out and setting: the same measure for TTTTTCTAACGCCAGATGCTGT: -0.936; for TTAGGTGGTTTGGAAGCTCTTG: -0.244.
With TTATACTGTGGTATTCTCCAAC, the sensor-assay potency score (higher = more potent) is -0.109.
On the same count and under the same terms, the same measure for ATAAATATCTGAGATCTCCAGT: 0.467.
As to TTTTGGTAGCTTCGGCAGCTTA, the sensor-assay potency score (higher = more potent) was -1.74.
Same read-out and setting: the same measure for TATTTTGCTGGCAAGCTTCTAT: -0.0491.

The target of the next assay is C5AR1. The assay is described as above. To be noted: shRNA.
In turn, TTCAGCAGCAGGAAGGTGGGTG gave a sensor-assay potency score (higher = more potent) of 0.301.
For TCTTCAGTCAACACGTTCCGGA, the sensor-assay potency score (higher = more potent) is -0.631.
Still for that read-out and setting: the same measure for TTATTCAGCAGCAGGAAGGTGG: -0.586.
Turning to TTAACTCACTTACAAGAGCTTA, the sensor-assay potency score (higher = more potent) is -0.512.
In turn, TTGAGTGTCTTGGTGGACCGCG displayed a sensor-assay potency score (higher = more potent) of 0.0393.
Same read-out and setting: the same measure for TTAAACACCAGCAGAAAGCGGT: -0.159; for TTTGTCGTGGCTGTAGTCCACG: -0.519.
Turning to TCTACTTGTCTGTATTCTGAGT, the sensor-assay potency score (higher = more potent) was -0.792.
On the same count and under the same terms, the same measure for TTGAGGTCCAGGGTATCCTTGT: -0.809.
